# Bioassay records deposited in PubChem BioAssay by several laboratories.
# RAM network inh: yeast RAM network inhibition. inhibition, % at 50 µM. 1.8% of 190,000 active. S. cerevisiae dse1pr::URA3 reporter, 5-FOA growth OD615, 2 d; analog-sensitive cbk1-as2 kinase mutant strain. AID 868;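 active = inhibition above a set limit, 3 SD over mean compound inhibition, cut at about 8.4% in these data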;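 also: 0% = DMSO-only wells with no growth and 100% = 10 µM 1-NA-PP1 full growth; inhibition rescues growth on 5-FOA so higher OD means more RAM inhibition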
# Lmaj promast: Leishmania major promastigote growth inhibition. inhibition, % at 10 µM. 9% of 200,000 active. AID 1063. Leishmania major promastigotes, resazurin fluorescence viability; in the data active = inhibition above about 50%;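 also: promastigotes grown with compound for 44 hours at 28 °C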
# CHOP inh: blocks CHOP induction under ER stress | inhibition, % at 10 µM | 3.8% of 220,000 active | CHO-K1 CHOP-promoter luciferase, tunicamycin-induced, 15-18 h | AID 2732;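 active = compounds that reduced the stress-induced luciferase reporter signal by more than about 70% of percent inhibition, limit read from the data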;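 also: 0% = tunicamycin plus vehicle and 100% = wells without tunicamycin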
# WT yeast gro inh: growth inhibition of WT yeast, mitochondrial fusion screen; mitochondrial fusion phenotypic screen, WT strain; inhibition, % at 10 µM; 2.1% of 190,000 active; in the data active = inhibition above about 58%; tested in S. cerevisiae
# Numbers without * were called inactive; . = no result given. Most compounds without a hit are left out; they make up all but 13% or so of the library.
SMILES,RAM network inh,Lmaj promast,CHOP inh,WT yeast gro inh
Nc1c2c(nc3ccc(Br)cc13)N(C1CCCCC1)CC2,0,101*,43,43
COC(=O)c1ccc(/C=N/NC(=O)CC(=O)NCc2cccnc2)cc1,0,7,0,2
COc1ccc(C=O)cc1Cn1ccnc1,2,-8,4,-10
CC1(C)CC(NCc2ccncc2)CC(C)(C)N1,0,-4,11,-22
CCOc1ccc(OCCCCNC(C)(C)C)cc1,2,98*,44,4
CCc1ccc2c(c1)C(c1ccncc1)=NNC(c1ccccc1)=N2,3,55*,8,1
Cc1ccccc1N(CC(=O)NCCc1ccccc1)C(=O)c1ccc(N2CCCC2)nc1,2,61*,-56,21
O=C(CN1CCN(S(=O)(=O)c2ccc(F)cc2)CC1)Nc1ccc2c(c1)OCO2,1,2,-7,-1
Cc1cc(C)n(-c2nc3ccccc3nc2N2CCC(C)CC2)n1,-1,4,32,-5
Fc1ccccc1Cc1noc(CN2CCN(c3ccc(Cl)cn3)CC2)n1,-1,8,-3,27
Cn1c(SCC(=O)NNC(=O)c2ccc(Cl)cc2)nnc1-c1cccnc1,1,-5,-17,-9
CCN(CC)CCCNC(=O)CSc1c2c(nc3cc(Cl)ccc13)CCCC2,2,100*,-25,-5
CCOC(=O)c1c(NC(=O)C2COc3ccccc3O2)sc(C(C)=O)c1C (stereo unspecified),3,4,46,3
O=C(c1ccc2c3c(cccc13)CC2)C1CCCN(Cc2ccccn2)C1 (stereo unspecified),1,64*,8,22
CC(C)CNC(=O)c1cccc(NC(=O)c2ccco2)c1,1,79*,21,1
Cc1cccc(C)c1NC(=O)CSc1nnc(-c2ccco2)c(-c2ccco2)n1,0,83*,-2,5
CCOC(=O)c1cnc(SCC(=O)NCc2cccs2)nc1N,1,-4,2,-18
CN1C(=O)/C(=C/c2cn(CC(=O)N3CCCCC3)c3ccccc23)c2ccccc21,5,86*,12,2
COc1cc(CC(NC(C)=O)C(=O)NC2CCN(c3c4c(nc5ncnn35)CCC4)CC2)cc(OC)c1 (stereo unspecified),2,-6,-15,-1
O=C(N/N=C/c1ccc(N2CCOCC2)o1)c1cccc([N+](=O)[O-])c1,3,-3,20,10
COC(=O)/C=c1/s/c(=C(\C#N)C(=O)NCc2ccco2)n(-c2ccc(C)cc2)c1=O,8.5*,1,-35,-17
CN1C(=O)/C(=C/c2ccccc2OCc2cccc(F)c2)N(C)C1=S,7,80*,32,15
CCCCCCCCCCC/C=C\C(C)(C)/C=C\CCCC(=O)O,.,.,-2,.
CN(c1ccccc1)S(=O)(=O)c1ccc(Cl)c(C(=O)NC2=NCCS2)c1,1,7,12,-8
OC(COCc1ccc(Cl)cc1)CN1CCc2ccccc2C1 (stereo unspecified),0,73*,-1,-3
SMILES,RAM network inh,Lmaj promast,CHOP inh,WT yeast gro inh
Cc1cc(C)cc(-n2c(C)cc(/C=N/NC(=O)CN(c3c(C)cccc3C)S(C)(=O)=O)c2C)c1,2,41,32,60*
COc1cc(/C=C(\C#N)C(=O)Nc2cccc3ncccc23)ccc1O,6,100*,-2,8
COc1ccccc1NC(=O)c1ccc(NS(=O)(=O)c2ccc(F)c(F)c2F)cc1,4,66*,22,2
COc1ccc(-n2cc(-c3ccccc3)[n+]3c2CCCCC3)cc1,1,100*,6,-8
COc1cc(/C=N/Nc2nc(Nc3ccccc3)nc(-n3nc(C)cc3C)n2)cc(OC)c1OC,5,100*,-27,2
O=C(CSCC(=O)N1CCCc2ccccc21)Nc1nc(-c2ccccc2)cs1,4,35,17,53
COc1ccc(C(=O)COC(=O)CNC(=O)c2ccc(OC)cc2)cc1,3,0,-12,-1
CCN1CCN(C(c2ccccc2F)c2nnnn2Cc2ccc3c(c2)OCO3)CC1 (stereo unspecified),1,4,-9,26
O=C(COC(=O)c1ccc2c(c1)S(=O)(=O)N=C1CCCCCN12)NCc1cccs1,.,.,2,.
O=C1CCC([N+](=O)[O-])C(c2cccc(Cl)c2Cl)N1 (stereo unspecified),1,-1,-13,-22
CCN(CC)S(=O)(=O)c1ccc(Cl)c(C(=O)Nc2ccc(Cl)cc2[N+](=O)[O-])c1,2,85*,79*,-25
COc1ccc(-c2nncnn2)cc1,-2,97*,-10,25
CC(=Nc1ccc(C)cc1C)c1sc2ccccc2c1O,1,10,32,79*
CC(c1cccnc1)N(C(=O)Nc1ccccc1)C1CCCCC1 (stereo unspecified),1,78*,6,9
COC(=O)c1cc(NC(=O)c2ccc(OC)cc2)c(=O)oc1C,1,3,-1,-7
c1ccc2c(N3CCCCCC3)nc(-c3ccncc3)nc2c1,0,87*,48,27
COc1cc2oc3ccccc3c2cc1N(CC(=O)N(C)C)S(=O)(=O)c1ccccc1,3,15,28,-11
O=C(CSc1nc(C2CC2)nc2ccccc12)N1CCc2ccccc2C1,1,30,74*,37
COc1cc2nc(NC(=O)c3ccc(Cl)cc3)[nH]c(=O)c2cc1OC,2,60*,72*,-21
CNC(=S)SCCOc1ccccc1C,-1,-5,12,20
COC(=O)c1sccc1NC(=O)/C=C/c1c(Cl)cccc1Cl,6,1,-28,15
CCN(CC)C(=O)NC1CC2CCCC(C1)N2Cc1ccccc1 (stereo unspecified),-1,-1,14,-9
O=C1c2cccc(OCC(=O)N3CCCc4ccccc43)c2CCN1Cc1ccc(Br)cc1,3,43,41,40
CC(C)C1/C(=N/O)CC(c2ccccc2)NC1c1ccccc1 (stereo unspecified),.,.,36,.
O=C(c1ccccc1)N1CCN(C2c3cccc4cccc(c34)C2NS(=O)(=O)c2ccccc2)CC1 (stereo unspecified),1,99*,30,11
CSCCC(Nc1ncnc2ccc(Br)cc12)C(=O)O (stereo unspecified),1,-4,16,-23
COCCCNCCOCCOc1ccc(C)cc1Br,-1,90*,3,-2
C=CCOc1ccc(CNc2ccc(NC(=O)CCC)cc2)cc1OCC,2,39,4,2
CC(C)CNC(=O)c1cccc(NC(=O)C(C)C)c1,0,-5,3,3
CC(=O)Nc1nc(NC(=O)/C=C/c2ccccc2)n(-c2ccccc2)n1,1,95*,20,4
